AmpC inh no det: blocks E. coli AmpC beta-lactamase in absence of detergent. P00811. AmpC nitrocefin hydrolysis, absorbance 480 nm, no detergent. Potency, µM (highest dose often 28.7 µM), for the others: at the top dose activity change, negative = inhibition. actives 1.8% (n = 71,000). AID 585; also: % of control where 0% means no effect
Target sequence (P00811 whole entry, looked up): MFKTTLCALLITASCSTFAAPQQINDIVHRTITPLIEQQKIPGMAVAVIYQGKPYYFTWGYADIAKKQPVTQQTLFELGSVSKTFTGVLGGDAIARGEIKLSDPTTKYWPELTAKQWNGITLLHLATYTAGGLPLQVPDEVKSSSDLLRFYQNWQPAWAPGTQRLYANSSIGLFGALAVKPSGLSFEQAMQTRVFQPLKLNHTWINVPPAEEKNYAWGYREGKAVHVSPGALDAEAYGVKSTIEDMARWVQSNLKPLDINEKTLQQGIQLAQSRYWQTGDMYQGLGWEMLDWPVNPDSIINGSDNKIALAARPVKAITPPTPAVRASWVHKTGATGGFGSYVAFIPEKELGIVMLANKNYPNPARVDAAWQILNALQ
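AmpC in 20 mM phosphate buffer pH 7.0 was preincubated 15 min at room temperature with compounds. Nitrocefin (800 uM stock) was then added and hydrolysis followed at 480 nm every 20 s for 4 min.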
SmPrx2 inh: blocks S. mansoni peroxiredoxin 2 enzymatic activity | S. mansoni Prx2 activity coupled to TGR/GSH (TGR is thioredoxin glutathione reductase), NADPH fluorescence loss, qHTS | Potency, µM | actives 0.07% (n = 65,000) | AID 448
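Activity is read as the drop in NADPH fluorescence (365/450 nm), recorded every 30 sec for 8 min after H2O2 addition. Prx2 is coupled to TGR-driven NADPH oxidation through glutathione, in phosphate buffer pH 7.4.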
AmpC inh det: blocks E. coli AmpC beta-lactamase in presence of detergent; P00811; purified AmpC, nitrocefin hydrolysis with detergent; Potency, µM (doses to about 28.7 µM), for inactives: at the highest dose activity change, negative = inhibition; actives 0.09% (n = 71,000); AID 584; active = well fitted curve in the direction sought with a large enough effect; inconclusive = small, poorly fitted or top-dose-only effect; also: % is scaled to controls: 0 for no effect and ±100 for the full control effect
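E. coli AmpC (5.3 nM) in 20 mM phosphate pH 7.0 with 0.01% Triton X-100, preincubated 15 min RT with compound; nitrocefin (2 uL of 800 uM stock) hydrolysis followed by 480 nm absorbance every 20 s over 4 min.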
Anthrax LT inh: anthrax lethal toxin internalization inhibition | Cells, anthrax lethal toxin internalization, FRET ratio (460/530) | Potency, µM (titrated, usually from 40 µM), for inactives: at the top dose activity change, negative = inhibition, actives largely listed as inhibitors | actives 0.67% (n = 70,000) | AID 912; also: % is scaled to controls: 0 for no effect and ±100 for the full control effect; nearly all actives have a fitted effect of over 50% in size
The depositor's hits bear a star; ? = inconclusive; . = not tested or not shown; [ ] = another dose, or the depositor's remark. The list is not random: actives were taken first. Their share in the collection is about 2.6%. Unless noted, calls follow the shape of the full dose curve. Potency is read from the fitted curve at half-maximal effect.

SMILES	AmpC inh no det	SmPrx2 inh	AmpC inh det	Anthrax LT inh
O=C(NCCCN1CCOCC1)c1ccc(CS(=O)(=O)c2c(Cl)cccc2Cl)o1	3.2µM*[single pt active]	>57	18%	-12%
CC(C)(C)OC(=O)NCCc1nnc(S(=O)(=O)Cc2ccc(Cl)cc2Cl)o1	0.04µM*	>57	0.016µM*	?
Cc1oc(-c2ccccc2F)nc1CS(=O)CC(=O)NCc1ccc2c(c1)OCO2 (stereo not drawn)	4µM*[single pt active]	>57	12%	-11%
COc1ccccc1Oc1ccc2c(c1)C(=O)N(c1ccc(O)cc1)C2=O	13µM*[single pt active]	>57	-2%	0%
Cc1ccc(S(=O)(=O)CC(=O)Nc2ccc(S(=O)(=O)Nc3onc(C)c3C)cc2)cc1	-3%	>57	-3%	-1%
Cc1noc(C)c1S(=O)(=O)N1CCCC(C(=O)Nc2ccc(Cl)cn2)C1 (stereo not drawn)	11%	>57	-4%	-2%
OC(CNCc1ccco1)Cn1c2ccccc2c2ccccc21 (stereo not drawn)	40%	>57	-6%	-6%
CCN1CCN(C(=O)c2cc3c(-c4ccc(Cl)cc4)nn(C)c3s2)CC1	155%	>57	9%	5%
COc1ccc(NC(=O)c2nnn(Cc3cccc(F)c3)c2N)c(OC)c1	2.5µM*[single pt active]	>57	11%	-4%
CCOC(=O)C(Sc1ncn[nH]1)c1ccccc1 (stereo not drawn)	-2%	.	8%	-1%
COc1ccccc1OCC(O)Cn1c(=N)n(Cc2ccccc2)c2ccccc21 (stereo not drawn)	11%	>57	-2%	2%
O=C(Cn1ncc2c(=O)oc3ccccc3c21)N1CCN(C(=O)c2ccco2)CC1	5%	?	-2%	-4%
COC(=O)C1C2C=CC3(CN(c4cccc(Cl)c4)C(=O)C13)O2 (stereo not drawn)	-3%	>57	10%	4%
CCCCNc1nc(N(C)c2ccccc2)nc(-n2ccnc2)n1	28%	>57	-3%	13µM*
COc1ccc(CC(CC(=O)O)C(=O)Nc2ccccc2)cc1 (stereo not drawn)	-2%	>57	-4%	-6%
O=C(CC1CCCC1)Nc1nc2ccccc2[nH]1	-16%	?	-4%	-12%
Cc1cc(C(=O)CSc2nc3ccccc3n2CCC#N)c(C)n1Cc1cccs1	16µM*	>57	-1%	-26%
CC1(C(=O)NC2CCCCC2)CCC(=O)N1Cc1cccs1 (stereo not drawn)	4µM*[single pt active]	>57	13%	-25%
CCOC(=O)N1CCN(CC(=O)Nc2cc3c(cc2C(C)=O)OCO3)CC1	7%	>57	0%	9%
COc1ccc(S(=O)(=O)Cc2ccc(C(=O)NC3CCCC3)o2)cc1	4µM*[single pt active]	>57	15%	-9%
COc1cccc(-c2ccc3ncnc(NCc4ccccc4OC)c3c2)c1	1.3µM*	>57	13µM*	4µM*
CCc1ccc(-c2cn(-c3nc(C)cc(C)n3)c(=N)o2)cc1	19%	>57	12%	13µM*
CCOC(=O)C1Cn2c(nc3c(c2=O)C2(CCCC2)Cc2ccccc2-3)S1 (stereo not drawn)	71%	.	-4%	?
COc1ccc(C(=O)N2CCC3(CCCN(c4ccccn4)C3)CC2)cc1	86%	>57	1%	?
CCOC(=O)C1CCCN(C(=O)C2c3ccccc3Oc3ccccc32)C1 (stereo not drawn)	55%	>57	1%	?
SMILES	AmpC inh no det	SmPrx2 inh	AmpC inh det	Anthrax LT inh
CCOc1ccc(NC(=O)C/C(N)=N/O)cc1	-6%	>57	15%	4%
COc1ccc2nc(NC(=O)C3CCCN(S(=O)(=O)c4c(C)noc4C)C3)sc2c1 (stereo not drawn)	4µM*[single pt active]	>57	16%	?
Nc1nc(-c2ccco2)nn1C(=O)CCc1ccccc1	26%	>57	-7%	9%
O=C1Nc2ccccc2OC1CC(=O)N1CCCC1 (stereo not drawn)	4µM*[single pt active]	>57	11%	5%
COc1ccc(S(=O)(=O)N2CCN(C)CC2)c2ccccc12	4µM*[single pt active]	>57	11%	19%
O=C(O)c1cccc2c1C(=O)N(Cc1ccncc1)C2	-6%	>57	-2%	-13%
COc1nc(-c2ccccc2)cc(-c2ccc(OC)c(OC)c2)n1	120%	.	-6%	13µM*
CCOc1ccc2ccccc2c1C(=O)N[C@@H]1C(=O)N2[C@@H]1SC(C)(C)[C@@H]2C(=O)O	0.032µM*	>57	0.05µM*	4%[3.58 µM]
COc1cc2c(cc1OC)-c1nnnn1C(C)(C)C2	11%	.	-4%	-13%
COc1cccc(N(C(=O)CNC(=O)c2ccco2)C(C(=O)NC2CCCC2)c2ccncc2)c1 (stereo not drawn)	34%	>57	-2%	3%
